TGFb inhibitor – TGF-b pathway inhibition; Potency, µM (doses to about 46.1 µM), for the others: top-dose activity, negative = inhibition, usual class: inhibitors; hit rate 1.2% among 410,000; HepG2 CAGA-GFP TGF-b/SMAD3 reporter, GFP fluorescence, 18 h; TGF-beta stimulated, 500 pg/mL final; further: potency means the concentration at half of the fitted maximal effect; on the % scale 0 is the no-effect control and ±100 the full control effect; nearly all actives have a fitted effect of over 65% in size
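HEPG2 CAGA-GFP cells (1000/well, DMEM with 1% FBS) were pre-incubated 2 h at 37 degrees C, given compound by pin tool, then stimulated with TGF-beta at 500 pg/mL final for 18 h before per-cell GFP fluorescence imaging.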
TDP1 inh – blocks human tyrosyl-DNA phosphodiesterase 1. recombinant TDP1, AlphaScreen DNA substrate cleavage. AID 485290. Potency, µM (titrated, usually from 130 µM), inactives show top-dose activity change, negative = inhibition, most hits filed as inhibitors. Q9NUW8. hit rate 0.28% among 350,000; further: potency means the concentration at half of the fitted maximal effect; on the % scale 0 is the no-effect control and ±100 the full control effect; nearly all actives have a fitted effect of over 40% in size
Target sequence (Q9NUW8 whole entry, looked up): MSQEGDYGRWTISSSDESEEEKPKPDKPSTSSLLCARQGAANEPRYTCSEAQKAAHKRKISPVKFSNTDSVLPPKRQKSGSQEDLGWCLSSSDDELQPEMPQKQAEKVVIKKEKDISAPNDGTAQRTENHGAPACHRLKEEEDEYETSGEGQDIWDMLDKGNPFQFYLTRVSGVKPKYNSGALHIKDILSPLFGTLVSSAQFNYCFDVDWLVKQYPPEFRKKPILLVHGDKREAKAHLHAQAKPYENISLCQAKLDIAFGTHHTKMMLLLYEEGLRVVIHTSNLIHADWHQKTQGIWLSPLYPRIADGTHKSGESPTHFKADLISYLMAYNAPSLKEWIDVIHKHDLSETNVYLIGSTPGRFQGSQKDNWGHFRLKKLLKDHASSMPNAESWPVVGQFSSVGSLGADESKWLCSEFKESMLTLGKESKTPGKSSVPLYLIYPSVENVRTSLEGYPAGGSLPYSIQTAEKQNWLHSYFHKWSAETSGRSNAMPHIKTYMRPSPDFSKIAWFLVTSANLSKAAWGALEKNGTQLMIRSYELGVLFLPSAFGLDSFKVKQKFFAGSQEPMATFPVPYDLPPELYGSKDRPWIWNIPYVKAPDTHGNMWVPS
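Recombinant human Tdp1 (E. coli-expressed, 1 nM final) preincubated with compounds 15 min at room temperature, then 5'-biotin/3'-phosphotyrosine-FITC DNA substrate (15 nM final) added for 5 min. AlphaScreen beads (10 ug/ml final) added 10 min; cleavage lowers signal.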
DT40 TDP1 CPT – growth inhibition of DT40 Tdp1-/-;hTDP1 cells with camptothecin (screen for TDP1 inhibitors); chicken DT40 Tdp1-/-;hTDP1 cells + 20 nM CPT, ATP luminescence, 48 h; Potency, µM (series often up to 46.2 µM), without a hit: top-dose activity change, negative = growth inhibition, hits mostly inhibitors; hit rate 12% among 420,000; AID 686979; further: potency means the concentration at half of the fitted maximal effect; on the % scale 0 is the no-effect control and ±100 the full control effect; nearly all actives have a fitted effect of over 55% in size
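Chicken DT40 Tdp1-/- cells stably complemented with human TDP1 were seeded at 400 cells/well in medium containing 20 nM camptothecin, exposed to pin-transferred compounds, and grown at 37 °C for at least 48 hr. Viability was read as ATP luminescence.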
TDP1 cell noCPT – qHTS for Inhibitors of human tyrosyl-DNA phosphodiesterase 1 (TDP1): qHTS in cells in absence of CPT; DT40 Tdp1-/- hTDP1 cells, no CPT, ATP luminescence, 48 h; AID 686978, 2013; hit rate 15% among 420,000; Potency, µM (titrated, usually from 46.2 µM), for inactives: at the top dose activity change, negative = growth inhibition, hits mostly inhibitors; further: potency means the concentration at half of the fitted maximal effect; on the % scale 0 is the no-effect control and ±100 the full control effect; nearly all actives have a fitted effect of over 55% in size
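Readout: luminescence from CellTiter-Glo after 30 min in the dark at RT. Cells: DT40 Tdp1-/- with stable hTDP1, 400/well. Exposure: compounds alone, ≥48 hr, 37 °C.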
HepG2 tox – kills HepG2 cells in TGF-b inhibitor counter-screen | Potency, µM (top dose mostly 46.1 µM), for inactives: at the highest dose activity change, negative = cytotoxicity, actives largely listed as cytotoxic | HepG2 CAGA-GFP viability, ATP luminescence, 18 h | hit rate 0.76% among 410,000; further: potency means the concentration at half of the fitted maximal effect
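HepG2 CAGA-GFP cells (1000/well, DMEM with 1% FBS) received compound, then TGF-beta at 500 pg/mL final, and were incubated 18 hours at 37 degrees C. Viability was read by CellTiter-Glo luminescence. Media-only wells were set as complete cell-killing and DMSO as no toxicity.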
IL-1B inflam inh – inflammasome signaling inhibition, IL-1 beta readout; hit rate 4.7% among 360,000; AID 743279; activity change, % at 57.5 µM; THP-1 LPS/ATP IL-1B secretion, AlphaLISA, 16 h; stronger effect = lower value; in the data active means activity change below about -50%; inconclusive means mostly about -30% to -49%; further: on the % scale 0 is the no-effect control and ±100 the full control effect
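THP-1 cells pretreated 1 hr with compounds (up to 57.5 uM final), then stimulated with LPS (250 ng/mL final) plus ATP (1.25 mM final); secreted IL-1B measured by AlphaLISA after 16 hr, decreased signal indicating inhibition.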
An asterisk follows results filed as active; u = inconclusive; x = no result given; [ ] = dose if it differs, or a comment. An excerpt weighted towards active compounds, which were near 19% of everything screened. Unless noted, the call rests on the fitted dose curve; in most records, active means well fitted curve in the direction sought with a large enough effect; inconclusive means small, poorly fitted or top-dose-only effect, or another doubt; inactive means no such curve, though single readings can be large; an effect the other way counts as inactive or inconclusive.

SMILES	TGFb inhibitor	TDP1 inh	DT40 TDP1 CPT	TDP1 cell noCPT	HepG2 tox	IL-1B inflam inh
Cc1cccc(C(=O)OCC(=O)NCc2cccs2)c1	2.2%	-5.1%	u	-6.1%	1.1%	26.1
Cc1cc(=O)n2[nH]c(-c3ccc(F)cc3)cc2n1	-4.0%	-2.0%	u	13µM*	-1.0%	-4.6
COCCN(Cc1cc2cc(C)ccc2n2nnnc12)C(=S)Nc1ccc(OC)cc1	0.6%	x	u	u	3.1%	9.5
Cc1ccc(N(CCCCN2C(=O)c3ccccc3C2=O)C(=O)c2ccc(Cl)s2)cc1	45.4%	-1.8%	u	u	2.7%	-10.7
C/C(=N\NC(=O)c1cc(C)nc2ccccc12)c1ccccn1	3.98µM*	-2.0%[56.1 µM]	1.46µM*	0.731µM*	-36.9%	143.4
COc1ccc(NC(=O)Nc2nnc(SCC(=O)Nc3cccc(C)c3C)s2)cc1	-2.1%	5.2%	18.4µM*	7.31µM*	2.2%	x
Cc1ccc(CN2CCOc3ccc(C(C)(O)COc4ccccc4)cc3C2)o1 (centres undefined)	x	x	0.3%[9.04 µM]	-13.6%	x	x
CCOC(=O)C(C(=O)c1ccccc1)[C@H](CCc1ccccc1)NC(=O)OC (some centres undefined)	x	8.1%	x	x	x	x
C/C=C(\C)C(=O)OC(C)(C)[C@H]1Cc2cc3ccc(=O)oc3cc2O1	0.2%	x	23.1µM*	u	-41.4%	-21.9
CCOC(=O)CN1C(=O)/C(=C/c2ccc(Cl)cc2)Oc2ccccc21	0.0%	x	14.0%	-11.4%	-11.5%	-8.7
CCOc1ccc(NC(=O)CCS(=O)(=O)c2ccc(Br)cc2)cc1	2.5%	-9.5%	u	23.1µM*	0.9%	5.0
CCOc1ccccc1N1C(=O)c2ccccc2N/C1=C\N1CCN(C(=O)c2ccco2)CC1	x	0.9%	-23.4%	u	x	x
COc1ccccc1N1CCN(C(=O)COc2ccc(C)cc2Br)CC1	-6.8%	2.9%	-16.0%	u	-16.6%	-15.6
CC(C)(C)N(Cc1ccccc1)C(=O)c1cc2ccccc2o1	u	-2.8%	u	11.6µM*	-26.4%	4.5
Cc1nn(Cc2ccccc2)c(C)c1NC(=O)CSc1n[nH]c(C)c1[N+](=O)[O-]	-15.6%	1.1%	u	u	-3.5%	11.2
CC(C#N)(NC(=O)CN1CCN(S(=O)(=O)c2ccccc2Cl)CC1)C1CC1 (centres undefined)	1.4%	0.8%[56.1 µM]	-9.3%	10.6%	9.9%	-8.6
COc1cc(OC)cc(C2=Cc3ccc(OC)cc3C(CC(C)=O)N2c2ccc(-c3cccs3)cc2)c1 (centres undefined)	x	x	20.6µM*	8.2µM*	x	0.5
COc1ccccc1NC(=O)c1cc2c(C)nn(-c3ccccc3)c2s1	9.0%	x	u	23.1µM*	-2.6%	x
Cc1sc(Nc2ccc([N+](=O)[O-])cc2)nc1-c1c(C)n(C)n(-c2ccccc2)c1=O	-13.4%	2.9%	u	23.1µM*	-22.2%	-20.9
Cc1cc(C)c(NC(=O)CN2C(=O)NC3(CCCc4ccccc43)C2=O)c(Cl)c1 (centres undefined)	-15.3%	-4.7%	u	18.4µM*	-14.2%	-19.7
COc1cccc(NC(=O)Nc2ccc(C(C)(C)C)cc2)c1	u	5.5%	u	23.1µM*	-38.5%	-66.3*
COC(=O)COc1ccc(/C=N/NC(=O)c2ccc(N(Cc3ccccc3)S(C)(=O)=O)cc2)cc1	u	2.6%	-25.4%	-29.1%	-3.2%	-95.3*
CCOc1ccc(/C=C/C(=O)Nc2cccc(C(C)=O)c2)cc1	-2.5%	3.1%	-85.1%	0.581µM*	3.8%	-2.3
NNC(=O)CNC(c1ccccc1)c1cc(Br)ccc1NC(=O)c1cccc(Cl)c1 (centres undefined)	u	-5.1%	u	u	-3.4%	-19.8
COc1ccc([C@H]2CC(=O)C=C(c3cc(C)ccc3OC)C2)cc1	-26.1%	-5.2%	4.11µM*	6.51µM*	-21.8%	-7.6
SMILES	TGFb inhibitor	TDP1 inh	DT40 TDP1 CPT	TDP1 cell noCPT	HepG2 tox	IL-1B inflam inh
Cc1cccc2cc(CN(CC3CCCO3)C(=O)c3cccs3)c(=O)[nH]c12 (centres undefined)	8.6%	1.0%	1.5%	8.5%	-2.5%	-11.7
COc1ccc(NC(=O)N(C)C[C@@H]2OCc3ccccc3-c3c(n(C)c4ccccc34)C(=O)N([C@H](C)CO)C[C@H]2C)c(OC)c1	-3.1%	x	14.6µM*	u	8.6%	u
Cc1ccc(-c2nc3c(c(=O)[nH]c(=O)n3CC(C)C)n2CC(C)C)cc1[N+](=O)[O-]	u	6.1%	u	29.1µM*	3.8%	-8.5
c1ccc(CCn2nnc3ccccc32)cc1	-0.3%	2.4%	u	u	-0.4%	3.2
CCCCOc1ccc(/C=C/C(=O)Nc2ccc(C(N)=O)cc2)cc1	-11.8%	-2.7%	-5.3%	-6.8%	-1.8%	11.7
Cc1ccc(OCC(=O)Nc2cccc(OCc3cc(=O)n4ccccc4n3)c2)cc1C	-0.6%	-2.7%	-6.3%	-10.1%	0.4%	x
Cc1ccc(NC(=O)C(Cc2ccccc2)NS(=O)(=O)c2cccc3nsnc23)c(C)c1 (centres undefined)	-10.6%	0.0%	-13.6%	u	-16.9%	x
CN(c1ncnc2c1c(-c1ccccc1)cn2-c1ccc(F)cc1)C1CCCCC1	u	-2.6%	u	23.1µM*	-51.2%	x
CCC(C)c1ccc(NC(=S)NCCn2cc(Br)cn2)cc1 (centres undefined)	u	0.0%	20.6µM*	14.6µM*	-19.0%	-52.3*
COc1ccc(-c2oc3ccc(N4CCOCC4)cc3c2C#CC2(O)CCCCC2)cc1	u	x	u	16.4µM*	-66.2%	11.3
COc1ccccc1NC(=O)c1ccc(NC(=O)C2COc3ccccc3O2)cc1 (centres undefined)	2.7%	8.2%	u	u	-4.6%	-55.2*
CSc1cccc(NC(=O)C(=O)NCc2ccccc2)c1	-9.3%	4.1%	-2.2%	-7.8%	9.4%	-10.5
CCc1ccccc1N(CC)C(=O)c1cc2c(s1)-c1ccccc1OC2	u	-12.7%	x	x	-33.3%	x
N#CCCn1c(=O)c(-c2ccc(Cl)cc2)nc2cnc(OCc3ccccc3)nc21	x	x	-12.9%	-3.1%	x	x

Compound activity: PubChem, National Center for Advancing Translational Sciences (NCATS)
